# In PubChem BioAssay AID1159580 (chemical genetic matrix, 2015):
# Hit rate of the full screen: of about 5,500 compounds, about 2,000 (36%) were called active. Inconclusive results (about 18%) are left out. This is one part of the list. A number with no mark means an inactive call. No stated cut-off is given here; in the data, active means normalized growth mostly below about 0.91 (no sharp cut-off); inconclusive means no clear call, values can overlap the other calls; inactive means mostly above about 0.92.
# Test: chemical genetic growth profiling, strain panel (AID 1159580);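 further: tested at 20 µM; growth read once vehicle control cultures reached saturation at 30 °C; 1 = growth at the plate median or of vehicle wells; lower values mean less growth of the strain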
# Settings: S. cerevisiae deletion strains, growth OD
# [1] = locus YDL101C, strain DUN1, hits give low values
# [2] = locus YHR030C, strain SLT2, hits give low values
smiles,measurement,setting,value
OC(CN1CCN(c2nc3ccc(Cl)cc3s2)CC1)Cn1ccc2ccccc21 (stereo not given),normalized growth,"locus YAR019C, strain CDC15, hits give low values",1
same,normalized growth,"locus YBL105C, strain PKC1, hits give low values",0.99
same,normalized growth,"locus YBR135W, strain CKS1, hits give low values",0.991
same,normalized growth,"locus YBR136W, strain MEC1, hits give low values",0.996
same,normalized growth,"locus YBR160W, strain CDC28, hits give low values",0.985
same,normalized growth,"locus YDL017W, strain CDC7, hits give low values",0.996
same,normalized growth,"locus YDL028C, strain MPS1, hits give low values",0.99
same,normalized growth,[1],0.989
same,normalized growth,"locus YDL108W, strain KIN28, hits give low values",0.986
same,normalized growth,"locus YDL132W, strain cdc53, hits give low values",1
same,normalized growth,"locus YDL214C, strain PRR2, hits give low values",0.92
same,normalized growth,"locus YDR052C, strain DBF4, hits give low values",1
same,normalized growth,"locus YDR054C, strain cdc34, hits give low values",0.996
same,normalized growth,"locus YDR226W, strain ADK1, hits give low values",0.99
same,normalized growth,"locus YDR477W, strain SNF1, hits give low values",0.935
same,normalized growth,"locus YER123W, strain YCK3, hits give low values",0.903
same,normalized growth,"locus YER133W, strain GLC7, hits give low values",0.93
same,normalized growth,"locus YFL009W, strain cdc4, hits give low values",0.993
same,normalized growth,"locus YFL029C, strain CAK1, hits give low values",0.989
same,normalized growth,"locus YFR003C, strain YPI1, hits give low values",0.992
same,normalized growth,"locus YFR019W, strain FAB1, hits give low values",0.935
same,normalized growth,"locus YFR028C, strain CDC14, hits give low values",0.995
same,normalized growth,"locus YGR040W, strain KSS1, hits give low values",0.934
same,normalized growth,"locus YGR052W, strain FMP48, hits give low values",1.02
same,normalized growth,"locus YGR092W, strain DBF2, hits give low values",0.96
same,normalized growth,[2],0.864
same,normalized growth,"locus YHR079C, strain IRE1, hits give low values",0.955
same,normalized growth,"locus YHR082C, strain KSP1, hits give low values",1.05
same,normalized growth,"locus YHR205W, strain SCH9, hits give low values",0.97
same,normalized growth,"locus YIL147C, strain SLN1, hits give low values",0.999
same,normalized growth,"locus YJL095W, strain BCK1, hits give low values",0.954
same,normalized growth,"locus YJL128C, strain PBS2, hits give low values",0.942
same,normalized growth,"locus YJL157C, strain FAR1, hits give low values",0.924
same,normalized growth,"locus YJR016C, strain ILV3, hits give low values",0.991
same,normalized growth,"locus YJR066W, strain TOR1 (second series), hits give low values",0.875
same,normalized growth,"locus YJR066W, strain TOR1, hits give low values",0.991
same,normalized growth,"locus YKL048C, strain ELM1, hits give low values",0.981
same,normalized growth,"locus YKL067W, strain YNK1, hits give low values",0.924
same,normalized growth,"locus YKL101W, strain HSL1, hits give low values",0.942
same,normalized growth,"locus YKL193C, strain SDS22, hits give low values",0.994
same,normalized growth,"locus YKL203C, strain TOR2, hits give low values",0.981
same,normalized growth,"locus YLR113W, strain HOG1, hits give low values",0.864
same,normalized growth,"locus YLR133W, strain CKI1, hits give low values",0.942
same,normalized growth,"locus YLR403W, strain SFP1, hits give low values",0.926
same,normalized growth,"locus YML070W, strain DAK1, hits give low values",0.927
same,normalized growth,"locus YMR001C, strain CDC5, hits give low values",0.988
same,normalized growth,"locus YMR205C, strain PFK2 (second series), hits give low values",0.948
same,normalized growth,"locus YMR277W, strain FCP1, hits give low values",1
same,normalized growth,"locus YNL006W, strain LST8, hits give low values",0.985
same,normalized growth,"locus YNL020C, strain ARK1, hits give low values",0.942
same,normalized growth,"locus YNL161W, strain CBK1, hits give low values",0.982
same,normalized growth,"locus YNL183C, strain NPR1, hits give low values",1
same,normalized growth,"locus YNL207W, strain RIO2, hits give low values",1
same,normalized growth,"locus YNL222W, strain SSU72, hits give low values",0.999
same,normalized growth,"locus YNL307C, strain MCK1 (second series), hits give low values",0.935
same,normalized growth,"locus YOL078W, strain AVO1, hits give low values",0.976
same,normalized growth,"locus YOL136C, strain PFK27, hits give low values",0.912
same,normalized growth,"locus YOR061W, strain CKA2, hits give low values",0.952
same,normalized growth,"locus YOR119C, strain RIO1, hits give low values",1.01
same,normalized growth,"locus YOR231W, strain MKK1, hits give low values",0.947
same,normalized growth,"locus YOR329C, strain SCD5, hits give low values",0.986
same,normalized growth,"locus YPL031C, strain PHO85, hits give low values",0.938
same,normalized growth,"locus YPL153C, strain RAD53, hits give low values",0.959
same,normalized growth,"locus YPL204W, strain HRR25, hits give low values",0.895
same,normalized growth,"locus YPL209C, strain IPL1, hits give low values",0.989
same,normalized growth,"locus YPL256C, strain CLN2, hits give low values",0.938
same,normalized growth,"locus YPR025C, strain CCL1, hits give low values",0.99
same,normalized growth,"locus YPR106W, strain ISR1, hits give low values",0.991
same,normalized growth,"locus YPR111W, strain DBF20, hits give low values",0.967
same,normalized growth,"strain NNK1, hits give low values",0.974
same,normalized growth,"strain TSCII, hits give low values",0.995
OC(CN1CCN(c2nc3ccc(Cl)cc3s2)CC1)CN1CCCN(c2ncc(C(F)(F)F)cc2Cl)CC1 (stereo not given),normalized growth,"locus YAL013W, strain DEP1, hits give low values",1
same,normalized growth,"locus YBR229C, strain ROT2, hits give low values",0.943
same,normalized growth,"locus YCL061C, strain MRC1, hits give low values",0.997
same,normalized growth,[1],1.03
same,normalized growth,"locus YDL134C, strain PPH21, hits give low values",0.0459 (active)
same,normalized growth,"locus YDR150W, strain NUM1, hits give low values",0.942
same,normalized growth,"locus YEL061C, strain CIN8, hits give low values",0.0536 (active)
same,normalized growth,"locus YGR078C, strain PAC10, hits give low values",1.02
same,normalized growth,[2],0.068 (active)
same,normalized growth,"locus YHR087W, strain rtc3, hits give low values",0.952
same,normalized growth,"locus YJL187C, strain SWE1, hits give low values",0.995
same,normalized growth,"locus YJR043C, strain POL32, hits give low values",1.02
same,normalized growth,"locus YJR075W, strain HOC1, hits give low values",1.01
same,normalized growth,"locus YKL190W, strain CNB1, hits give low values",0.0453 (active)
same,normalized growth,"locus YLR039C, strain RIC1, hits give low values",0.0605 (active)
same,normalized growth,"locus YLR058C, strain SHM2 (second series), hits give low values",0.999
same,normalized growth,"locus YLR085C, strain ARP6, hits give low values",0.0639 (active)
same,normalized growth,"locus YLR262C, strain YPT6, hits give low values",0.0604 (active)
same,normalized growth,"locus YML094W, strain GIM5, hits give low values",0.0664 (active)
same,normalized growth,"locus YMR219W, strain ESC1, hits give low values",1.01
same,normalized growth,"locus YMR263W, strain SAP30, hits give low values",1.02
same,normalized growth,"locus YNL153C, strain GIM3, hits give low values",1
same,normalized growth,"locus YNL298W, strain CLA4 (second series), hits give low values",0.0802 (active)
same,normalized growth,"locus YNL322C, strain KRE1, hits give low values",1.03
same,normalized growth,"locus YNR030W, strain Alg12, hits give low values",0.0638 (active)
same,normalized growth,"locus YOL006C, strain TOP1, hits give low values",0.0656 (active)
same,normalized growth,"locus YPL055C, strain LGE1, hits give low values",0.985
same,normalized growth,"locus YPL241C, strain CIN2, hits give low values",0.0618 (active)
same,normalized growth,"locus YPR135W, strain CTF4, hits give low values",0.16 (active)
